Measured values from PubChem BioAssay (NCATS).
Inconclusive results are not listed. Where a call stands in place of a potency, no number is given. A structure can be active in one record and inactive in another. Calls of active or inactive are those of the source. Unless noted, calls come from the whole dose curve; as a rule, active = well fitted curve in the direction sought with a large enough effect; inconclusive = small, poorly fitted or top-dose-only effect, or another doubt; inactive = no such curve, though single readings can be large; an effect the other way counts as inactive or inconclusive.

Columns and labels:
[1] = biological target: Voltage-gated inwardly rectifying potassium channel KCNH2 (Homo sapiens) (UniProt Q12809); assay: qHTS Assay for Small Molecule Inhibitors of the Human hERG Channel Activity (AID 588834); conditions: U2OS BacMam hERG, FluxOR thallium flux fluorescence; series mostly up to 46.1 µM;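 note: lower thallium flux fluorescence means stronger hERG block; nearly all actives have a fitted effect of over 50% in size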; note: potency is the fitted concentration of half-maximal effect
Voltage-gated inwardly rectifying potassium channel KCNH2 (Homo sapiens), sequence (Q12809 whole entry, looked up): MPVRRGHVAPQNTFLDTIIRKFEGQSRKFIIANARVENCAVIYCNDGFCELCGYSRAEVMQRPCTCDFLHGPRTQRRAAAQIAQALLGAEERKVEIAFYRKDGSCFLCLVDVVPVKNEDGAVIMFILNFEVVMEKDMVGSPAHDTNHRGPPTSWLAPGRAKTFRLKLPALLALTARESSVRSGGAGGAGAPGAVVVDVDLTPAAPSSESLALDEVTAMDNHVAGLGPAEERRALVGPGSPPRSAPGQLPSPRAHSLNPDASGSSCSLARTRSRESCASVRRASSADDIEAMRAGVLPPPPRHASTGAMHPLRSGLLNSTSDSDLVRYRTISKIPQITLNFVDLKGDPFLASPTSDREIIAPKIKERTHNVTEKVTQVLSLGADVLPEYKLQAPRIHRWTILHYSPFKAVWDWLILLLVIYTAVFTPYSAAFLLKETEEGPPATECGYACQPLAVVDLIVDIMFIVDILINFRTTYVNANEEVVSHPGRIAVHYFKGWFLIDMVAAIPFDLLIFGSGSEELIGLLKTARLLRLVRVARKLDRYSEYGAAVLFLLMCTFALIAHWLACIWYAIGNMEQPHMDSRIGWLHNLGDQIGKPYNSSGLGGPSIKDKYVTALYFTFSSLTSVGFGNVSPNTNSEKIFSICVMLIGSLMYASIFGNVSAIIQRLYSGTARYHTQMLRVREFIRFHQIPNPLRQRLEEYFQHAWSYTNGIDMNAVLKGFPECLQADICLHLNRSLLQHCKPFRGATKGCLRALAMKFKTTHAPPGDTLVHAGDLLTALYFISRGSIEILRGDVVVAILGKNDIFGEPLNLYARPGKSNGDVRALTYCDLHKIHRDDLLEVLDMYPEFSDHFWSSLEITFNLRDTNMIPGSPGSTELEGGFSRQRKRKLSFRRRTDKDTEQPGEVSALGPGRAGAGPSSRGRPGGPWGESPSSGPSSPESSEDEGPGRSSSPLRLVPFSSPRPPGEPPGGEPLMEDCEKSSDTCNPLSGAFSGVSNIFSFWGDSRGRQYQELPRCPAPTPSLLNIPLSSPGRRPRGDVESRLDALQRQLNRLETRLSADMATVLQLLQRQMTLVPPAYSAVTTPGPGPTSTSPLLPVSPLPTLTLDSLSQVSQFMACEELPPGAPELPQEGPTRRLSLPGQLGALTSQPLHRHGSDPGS
Outline: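 hERG-BacMam U2OS, 2000 cells/well; 0.7X FluxOR loading 1 hr RT dark; cpd ~10 min 37 °C; stim buffer; FDSS fluorescence 2 min @ 1 s; AC50 Hill fit.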

[2] = biological target: Luciferin 4-monooxygenase (Photinus pyralis) (UniProt P08659); assay: Biochemical firefly luciferase enzyme assay for NPC (AID 624030);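 note: purified P. pyralis luciferase at 10 nM with luciferin and ATP substrate; nearly all actives have a fitted effect of over 70% in size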; conditions: purified P. pyralis luciferase, luminescence, 5 min; series mostly up to 58.6 µM
Luciferin 4-monooxygenase (Photinus pyralis), sequence (P08659 whole entry, looked up): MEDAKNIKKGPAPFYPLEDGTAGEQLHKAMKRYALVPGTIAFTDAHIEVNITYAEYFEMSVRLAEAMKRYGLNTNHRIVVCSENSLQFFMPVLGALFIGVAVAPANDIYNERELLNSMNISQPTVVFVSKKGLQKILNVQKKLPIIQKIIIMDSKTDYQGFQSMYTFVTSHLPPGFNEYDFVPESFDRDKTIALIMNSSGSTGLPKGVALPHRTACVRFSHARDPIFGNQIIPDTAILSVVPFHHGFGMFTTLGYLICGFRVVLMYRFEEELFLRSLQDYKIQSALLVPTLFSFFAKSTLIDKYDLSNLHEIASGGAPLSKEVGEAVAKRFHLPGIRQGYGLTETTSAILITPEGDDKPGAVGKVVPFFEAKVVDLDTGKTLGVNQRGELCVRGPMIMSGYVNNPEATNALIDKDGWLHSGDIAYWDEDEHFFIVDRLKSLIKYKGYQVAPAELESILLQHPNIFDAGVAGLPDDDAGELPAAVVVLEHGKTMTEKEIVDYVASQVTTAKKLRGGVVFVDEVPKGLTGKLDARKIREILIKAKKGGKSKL
Outline: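 Purified P. pyralis luciferase at 10 nM in 50 mM Tris Acetate (final), luminescence read within 5 minutes of enzyme addition to compounds. Activity normalised to PTC124 versus DMSO; concentration-response curves classed by r2, magnitude and activity.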

[3] = S16 Schwann cell viability assay (CellTiter-Glo assay) (AID 624031); conditions: S16 rat Schwann cells viability, 24 h; series mostly up to 57.5 µM; note: nearly all actives have a fitted effect of over 70% in size; note: potency is the fitted concentration of half-maximal effect
Outline: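 Concentration-effect curves come from CellTiter-Glo luminescence of S16 rat Schwann cells after 24 h compound exposure. Each reading was normalized to DMSO wells (0%) and wells without cells, and curves were ranked by r2 and response magnitude.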

[4] = S16 Schwann cell PMP22 intronic element firefly luciferase assay (AID 624032); conditions: S16 rat Schwann cells, PMP22 element FLuc, 24 h; series mostly up to 57.5 µM; note: nearly all actives have a fitted effect of over 30% in size; note: potency is the fitted concentration of half-maximal effect
Outline: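 Rat S16 Schwann cells stably carrying firefly luciferase driven by a PMP22 intronic element, in 10% FBS, treated 24 h at 37 C. ONE-Glo luminescence normalized to PTC124 control and DMSO (0%); curves classed by r2, magnitude and activity.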

[5] = S16 Schwann cell PMP22 intronic element beta-lactamase assay (AID 624044; calls by dose curve; note: nearly all actives have a fitted effect of over 15% in size; note: potency is the fitted concentration of half-maximal effect); conditions: S16 rat Schwann cells, PMP22 element beta-lactamase FRET, 24 h; series mostly up to 38.3 µM
Outline: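 Rat S16 Schwann cells with beta-Lac driven by a PMP22 intronic element, compound-treated 24 h at 37 °C. LiveBLAzer FRET B/G read: 460 nm normalized to potassium clavulanate vs DMSO; 535 nm FRET as viability; concentration-effect curves classified.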

## CCN(CC)CCOC(=O)C(C)(c1ccccc1)c1ccccc1
[1]
  Potency: 3.55 µM (active)
[2]
  Potency: inactive
[3]
  Potency: inactive
[4]
  Potency: inactive
[5]
  Potency: inactive

## C[C@@H]1O[C@@H](O[C@@H]2C=C3CC[C@@H]4[C@H](CC[C@]5(C)[C@@H](c6ccc(=O)oc6)CC[C@]45O)[C@@]3(C)CC2)[C@H](O)[C@H](O)[C@H]1O
[1]
  Potency: inactive

## CN1C(=O)CN=C(c2ccccc2)c2cc([N+](=O)[O-])ccc21
[1]
  Potency: inactive
[2]
  Potency: inactive
[3]
  Potency: inactive
[4]
  Potency: inactive
[5]
  Potency: inactive

## CCN(CC)C(C)C(=O)c1ccccc1 (centres undefined)
[1]
  Potency: inactive
[2]
  Potency: inactive
[3]
  Potency: inactive
[4]
  Potency: inactive

## CC(C)(O)C(Cl)(Cl)Cl
[1]
  Potency: inactive
[2]
  Potency: inactive
[3]
  Potency: inactive

## CC1=C2[C@H]3OC(=O)[C@@H](C)[C@@H]3CC[C@@]2(C)C=CC1=O
[1]
  Potency: inactive

## C[C@H](N)[C@H](O)c1ccc(O)c(O)c1
[1]
  Potency: inactive

## C[C@]12CC[C@H]3[C@@H](CC=C4C[C@@H](O)CC[C@@]43C)[C@@H]1CC[C@@H]2O
[1]
  Potency: inactive
[2]
  Potency: inactive

## OC(O)C(Cl)(Cl)Cl
[1]
  Potency: inactive
[2]
  Potency: inactive
[3]
  Potency: inactive

## CCS(=O)(=O)C(C)(C)S(=O)(=O)CC
[1]
  Potency: inactive
[2]
  Potency: inactive
[3]
  Potency: inactive
[4]
  Potency: inactive

## CC(C)C(Br)C(=O)NC(N)=O (centres undefined)
[1]
  Potency: inactive
[2]
  Potency: inactive
[3]
  Potency: inactive

## C[N+]1(CCC(C(N)=O)(c2ccccc2)c2ccccc2)CCCCC1
[1]
  Potency: inactive
[2]
  Potency: inactive
[3]
  Potency: inactive

## CCCC[N+]1(C)[C@@H]2CC(OC(=O)[C@H](CO)c3ccccc3)C[C@H]1[C@@H]1O[C@@H]12 (some centres undefined)
[1]
  Potency: inactive

## NCc1cccnc1
[1]
  Potency: inactive
[2]
  Potency: inactive
[3]
  Potency: inactive

## CCN(Cc1ccc(Cl)nc1)/C(=C/[N+](=O)[O-])NC
[1]
  Potency: inactive
[2]
  Potency: inactive
[3]
  Potency: inactive

## CNC(=O)NC(O)C(Cl)(Cl)Cl (centres undefined)
[1]
  Potency: inactive
[2]
  Potency: inactive
[3]
  Potency: inactive

## Oc1ccc2[nH]cc(CCCCN3CC=C(c4ccccc4)CC3)c2c1
[1]
  Potency: 1.26 µM (active)
[2]
  Potency: inactive
[3]
  Potency: inactive

## CN(C)c1ccc(C(=C2C=CC(=[N+](C)C)C=C2)c2ccccc2)cc1
[1]
  Potency: inactive

## C[N+](C)(C)CCOC(=O)C(O)(c1ccccc1)c1ccccc1
[1]
  Potency: inactive
[2]
  Potency: inactive
[3]
  Potency: inactive

## COc1ccc(C(=O)N2CCCC2=O)cc1
[1]
  Potency: inactive
[2]
  Potency: inactive
[3]
  Potency: inactive
[4]
  Potency: inactive

## Cc1ncc2n1-c1ccc(Cl)cc1C(c1ccccc1F)=NC2
[1]
  Potency: inactive
[2]
  Potency: inactive
[3]
  Potency: inactive

## COC(=O)C1=CCCN(C)C1
[1]
  Potency: inactive
[2]
  Potency: inactive
[3]
  Potency: inactive

## O=C(O)c1nn(Cc2ccc(Cl)cc2Cl)c2ccccc12
[1]
  Potency: inactive
[2]
  Potency: inactive
[3]
  Potency: inactive
[4]
  Potency: inactive
[5]
  Potency: inactive

## CC(Cc1ccccc1)NCc1ccccc1Cl (centres undefined)
[2]
  Potency: inactive
[3]
  Potency: inactive
[5]
  Potency: inactive

## COc1cc(CC(C)N)cc2c1OCO2 (centres undefined)
[2]
  Potency: inactive

## Cc1cccc(Cc2cnc[nH]2)c1C
[2]
  Potency: inactive

## CCCCCCCCCCCCCCCC[n+]1ccccc1
[4]
  Potency: 10.2 µM (active)
[5]
  Potency: 12.6 µM (active)

## COc1ccc(OC)c(CC(C)N)c1 (centres undefined)
[2]
  Potency: inactive

## CN(C)C(=S)SC(=S)N(C)C
[4]
  Potency: 2.87 µM (active)

## CC[C@H](O)C(C[C@H](C)N(C)C)(c1ccccc1)c1ccccc1
[2]
  Potency: inactive

## O=C(O)c1ccc(OCCCOc2ccc(C(=O)O)cc2)cc1
[4]
  Potency: inactive

## CC(CC(C#N)(c1ccccc1)c1ccccc1)N(C)C (centres undefined)
[2]
  Potency: inactive

## CCCN(CCC)CCc1c[nH]c2ccccc12
[2]
  Potency: inactive

## Clc1ccc(CO/N=C(\Cn2ccnc2)c2ccc(Cl)cc2Cl)c(Cl)c1
[2]
  Potency: inactive
[3]
  Potency: inactive
[5]
  Potency: inactive

## Cc1nc2ccccc2c(=O)n1-c1ccccc1Cl
[2]
  Potency: inactive

## OC(c1ccccc1)(c1ccccc1)C1CCNCC1
[2]
  Potency: inactive
[3]
  Potency: inactive

## CCOC(=O)c1ncn2c1CN(C)C(=O)c1c(I)cccc1-2
[2]
  Potency: inactive

## CNC(C)Cc1ccccc1OC (centres undefined)
[2]
  Potency: inactive

## Cc1c(Cl)c(=O)oc2cc(OP(=O)(OCCCl)OCCCl)ccc12
[2]
  Potency: inactive
[3]
  Potency: inactive

## O=C(O)Cc1ccccc1
[2]
  Potency: inactive

## Cc1nnc2n1-c1sc(CCc3ccc(CC(C)C)cc3)cc1C(c1ccccc1Cl)=NC2C (centres undefined)
[2]
  Potency: inactive

## COc1ccc2c(C(=O)c3ccc(Cl)cc3)c(C)n(CC(=O)O)c2c1
[2]
  Potency: inactive

## CN1C(=O)[C@@H](NC(=O)c2cc3ccccc3[nH]2)N=C(c2ccccc2)c2ccccc21
[2]
  Potency: inactive
[3]
  Potency: inactive

## CN(C)CCc1c[nH]c2ccc(O)cc12
[2]
  Potency: inactive

## COc1cc(C(=S)N2CCOCC2)ccc1O
[4]
  Potency: 5.1 µM (active)

## CC[C@H]1C[C@H]2[C@@H]3CCC4=CC(=O)CC[C@@H]4[C@H]3CC[C@]2(C)[C@H]1O
[2]
  Potency: inactive

## C[C@]12CC[C@H]3[C@@H](CCC4=CC(=O)CC[C@@H]43)[C@@H]1CC[C@@H]2O
[2]
  Potency: inactive

## CN(C)CCc1c[nH]c2ccccc12
[2]
  Potency: inactive

## c1ccc2c(c1)Sc1ccccc1N2CC1CN2CCC1CC2 (centres undefined)
[2]
  Potency: inactive

## C[N+](C)(C)CCCCCCCCCC[N+](C)(C)C
[2]
  Potency: inactive

## CCC(=O)OC1(c2ccccc2)CCN(C)CC1
[2]
  Potency: inactive

## CN1C[C@H](C(=O)N[C@]2(C)O[C@@]3(O)[C@@H]4CCCN4C(=O)[C@H](Cc4ccccc4)N3C2=O)C[C@@H]2c3cccc4[nH]cc(c34)C[C@H]21
[4]
  Potency: 25.6 µM (active)

## NC(N)=NN=C(/C=C/c1ccc([N+](=O)[O-])o1)/C=C/c1ccc([N+](=O)[O-])o1
[5]
  Potency: 9.99 µM (active)

## CCC1(c2ccccc2)CCC(=O)NC1=O (centres undefined)
[2]
  Potency: inactive
[3]
  Potency: inactive

## O=C1NCN(c2ccccc2)C12CCN(CCCC(c1ccc(F)cc1)c1ccc(F)cc1)CC2
[3]
  Potency: 22.8 µM (active)

## CCCCCCCCCCCCOCCOCCOCCOCCOCCOCCOCCOCCOCCO
[4]
  Potency: 18.1 µM (active)

## C[C@]12Cc3nonc3C[C@@H]1CC[C@@H]1[C@@H]2CC[C@@]2(C)[C@H]1CC[C@]2(C)O
[2]
  Potency: inactive

## COc1cc(CC(C)N)c(OC)cc1Br (centres undefined)
[2]
  Potency: inactive
